In PubChem BioAssay AID463173 (ICCB-Longwood Screening Facility, Harvard Medical School, 2010):
Screen size: about 52,000 compounds; about 1,700 (3.3%) were called active. Shown is part of a subset that was picked to be rich in actives. Unmarked numbers belong to inactive results. No stated cut-off is given here; in the data, active means survival mostly below about 52% (no sharp cut-off); inactive means mostly above about 56%.

tested on: Wild type; test: S. aureus survival, RN4220 and DeltatarO strains – OD600, teichoic acid synthesis inhibitors, primary screen (AID 463173); conditions: S. aureus RN4220 wild type/DeltatarO growth, OD600, 18 h, stronger effect = lower value, screened at 18.75 µg/mL (by protocol)

Structure (SMILES) | survival
CN(C)c1ccc(-c2nc(-c3cccs3)c(-c3cccs3)[nH]2)cc1 | 65%
COc1ccc(C2C=C(c3ccc(Cl)c(Cl)c3)Nc3ncnn32)cc1 (stereo not drawn) | 26%
COCCNC(=O)C1=CC(c2ccc3c(c2)OCO3)=NS(=O)(=O)N1C | 103%
CCOC(=O)c1cnc2c(ccc3ccccc32)c1Nc1ccc(N(C)C)cc1 | 0% (active)
COc1ccc(CNC(=O)c2ccc3c(c2)NC(=O)C(CS(=O)(=O)Cc2ccccc2Cl)N3)cc1 (stereo not drawn) | 49%
CCc1ccc(-c2nc3c(c(SCc4ccccc4)n2)Cc2c(CO)cnc(C)c2O3)cc1 | 89%
CC1(c2ccccc2)CC(C)(C)N(C(=O)c2ccccc2Cl)c2ccccc21 (stereo not drawn) | -2% (active)
CCCn1nc(NC(=O)c2cccc(Cl)c2)c2cc3cccc(C)c3nc21 | 87%
CCOCN(C(=O)Cn1c(C(C)O)nc2ccccc21)c1c(C)cccc1CC (stereo not drawn) | 117%
Cc1ccc(C(C)C)c(OCC(=O)Nc2ccc(-c3nc4ncccc4o3)cc2C)c1 | 69%
O=C(Cn1c(=O)n(-c2ccccc2)c(=O)c2c3c(sc21)CCC3)c1ccc(Br)cc1 | 87%
CCOc1ccc(NS(=O)(=O)c2ccc3[nH]cc(C(=O)NC4CCCC4)c(=O)c3c2)cc1 | 55%
Cn1nnnc1SCCNCc1ccc(OCc2ccc(Cl)cc2)cc1 | 68%
COc1ccc(CN2C(=O)N(c3ccc(F)cc3)C(=O)C2CC(=O)Nc2ccccc2)cc1 (stereo not drawn) | 79%
COC(=O)c1c(C)oc2ccc(N(C(=O)c3ccncc3)S(=O)(=O)c3cc(C)c(C)cc3C)cc12 | 77%
C/C(=N\NC(=O)COc1ccccc1)C1C(=O)c2ccccc2C1=O | 107%
Cc1cccc(C)c1-n1ncc(C(=O)NCCCN2CCCCC2)c1C1CCN(C(=O)OC(C)(C)C)CC1 | 85%
CCN(C(=O)CSc1nc2ccccc2n1CC(=O)Nc1ccccc1C)c1ccccc1 | -6% (active)
COc1ccc(OCC(=O)Nc2ccc(-c3nc4cc(C)c(C)cc4o3)cc2)cc1 | 77%
Cc1cccc(-c2noc(CN(C(=O)c3ccccc3Cl)C(C)C)n2)c1 | 86%
O=C(CSc1nccn1Cc1ccccc1)Nc1nc2ccccc2s1 | 121%
CCCCOC(=O)CSc1nnc(-c2ccc(C)cc2)o1 | 8% (active)
Cc1ccccc1CN1CCc2nc(N3CCN(c4ccccn4)CC3)ncc2C1 | 71%
CCCCS(=O)(=O)c1oc(-c2ccc(F)cc2)nc1S(=O)(=O)c1ccccc1 | 7% (active)

Structure (SMILES) | survival
Cc1oc(-c2ccc(Cl)cc2)nc1CN1CCCC(C(=O)NCCc2ccccc2)C1 (stereo not drawn) | 29%
COCCn1c(CNC(=O)c2ccccc2C)nc2cccnc21 | 69%
O=C(CSc1nc2ccsc2c(=O)n1-c1ccc(Br)cc1)NCc1ccccc1 | 80%
Cc1oc(-c2ccccc2Cl)nc1CS(=O)CC(=O)N1CCN(c2cccc(C(F)(F)F)c2)CC1 (stereo not drawn) | 129%
O=C(Cn1c(=O)sc2ccccc21)OCc1ccccc1 | 118%
CCCCS(=O)(=O)c1oc(-c2cccs2)nc1S(=O)(=O)c1ccc(F)cc1 | 82%
Cc1ccc(OCC(=O)Nc2ccc(S(=O)(=O)Nc3ncccn3)cc2)c(C(C)(C)C)c1 | 64%
CCc1ccc(NCc2cccn2-c2nnc(N3CCCCCC3)s2)cc1 | -1% (active)
Cn1c(=O)c2c(-c3ccccc3)n3c(c2n(C)c1=O)C(c1ccccc1[N+](=O)[O-])Nc1ccccc1-3 (stereo not drawn) | 76%
Cc1nc2cc(C(=O)NCCC3=CCCCC3)ccc2n1-c1ccc(Br)cc1 | 75%
CCOc1ccc(-c2nc(SCC(=O)Nc3cc(F)ccc3F)n3[nH]c(=O)cc3n2)cc1 | 77%
COc1ccc(CNc2oc(COc3cccc(C)c3)nc2C#N)cc1 | 63%
Cc1ccc2nc(-c3ccccc3O)c(Nc3ccccc3C)n2c1 | 79%
CCOC(=O)N1CCC(NC(=O)c2cnn(-c3cccc(Cl)c3C)c2C2CCN(C(=O)OC(C)(C)C)CC2)CC1 | -3% (active)
c1ccc2c(c1)ncn2-c1ncnc2sc3c(c12)CCCC3 | 107%
OC(c1ccccc1)c1nc2ccccc2n1Cc1c(F)cccc1Cl (stereo not drawn) | 82%
COc1ccc(S(=O)(=O)NCCc2cn3ccsc3n2)cc1 | 82%
CCOc1cccc(C2c3c(oc4cc(C)c(C)cc4c3=O)C(=O)N2c2nc(C)c(C)s2)c1 (stereo not drawn) | 71%
CCOC(=O)C1CCN(c2c(C(=O)c3ccc(OCC)cc3)cnc3ccc(OC)cc23)CC1 | 0% (active)
Nc1ccc(-c2nc3c(Cl)cccc3[nH]2)cc1 | 125%
COc1ccc(CNC(=O)c2ccc(CS(=O)(=O)c3ccccc3OC)o2)cc1 | 76%
CC(C)c1ccccc1NC(=O)Cn1cnc2c1c(=O)n(C)c(=O)n2C | 93%
CC1C(=O)N2CCCc3cc(S(=O)(=O)N4CCC(C(N)=O)CC4)cc1c32 (stereo not drawn) | -3% (active)
O=C(COc1ccc(Cl)cc1)NCCc1csc(-c2ccc(F)cc2)n1 | 73%

Structure (SMILES) | survival
CCCCN(CCCC)C(=O)c1cc2c(=O)n3ccccc3nc2s1 | 61%
Cc1cccc(CNC(=O)Cn2c(-c3cccs3)cc3ccccc32)c1 | 135%
CCc1nn(CC(=O)Nc2ccc(NC(C)=O)cc2)c(=O)c2cc3sccc3n12 | 86%
O=c1c2sc3ccccc3c2n(Cc2cccc(Cl)c2)c(=O)n1Cc1ccco1 | 68%
CCOc1ccc(NC(=O)Cn2c(=O)n(Cc3ccccc3)c(=O)c3sc4ccccc4c32)cc1 | 78%
Cc1ccc(OCc2cc(=O)n3c4c(sc3n2)CCCC4)cc1C | 80%
Cc1cc(C)n(-c2nc3ccccc3nc2Nc2cccc(C(F)(F)F)c2)n1 | 86%
CCOc1ccc(Cn2c(=O)oc3ccccc32)cc1 | 114%
Cc1ccc(-c2cc(C(=O)NCc3ccccc3)c3c(-c4ccc(C)cc4)[nH]nc3n2)cc1 | 75%
O=C(NCc1ccc(F)cc1Cl)c1ccc(CSCc2ccccc2Cl)o1 | 53%
CCCCCOc1ccc(Cn2c(=O)oc3ccc(C)cc32)cc1OC | -6% (active)
COc1ccccc1OCCSc1ncnc2nc[nH]c12 | 105%
O=C(NCc1ccccc1Cl)c1nnc(Cc2ccc(Cl)cc2)o1 | 85%
CN1CCN(C(=O)c2cnn(-c3ccc(F)cc3F)c2C2CCN(C(=O)OC(C)(C)C)CC2)CC1 | 87%
CCOc1ccc(NC(=O)C2CCN(S(=O)(=O)c3c(C)noc3/C=C/c3ccco3)CC2)cc1 | 73%
CCOc1ccc(CNS(=O)(=O)c2ccc3c(c2)CC(C)N3C(C)=O)cc1OC (stereo not drawn) | 70%
COc1ccc(-c2cc(C(F)(F)F)nc(S(C)(=O)=O)n2)cc1 | 98%
CCC(=O)N1CCc2cc(S(=O)(=O)NC(CC(C)C)C(=O)Nc3ccc(CC)cc3)ccc21 (stereo not drawn) | 84%
Cc1ccc(C)c(Nc2nc3nonc3nc2Nc2cccc(C)c2C)c1 | 4% (active)
COc1ccc(-n2c(=O)c3ccccc3n(Cc3cccc(C)c3)c2=O)cc1 | 75%
CCc1ccc(S(=O)(=O)Nc2cc3c(cc2N2CCOCC2)n(C)c(=O)c(=O)n3C)cc1 | 1% (active)
COc1ccc(-c2nc3ccccc3n2Cc2ccccc2)cc1 | 0% (active)
COc1ccc(C(=O)Oc2ccc3oc(=O)sc3c2)cc1 | 95%
COc1ccc(-c2noc(CN(C)S(=O)(=O)c3c(C)cc(C)cc3C)n2)cc1OC | 78%

Structure (SMILES) | survival
Cc1cc(Br)ccc1NC(=O)c1cc2c(s1)-c1ccccc1SC2 | 78%
Cc1ccc2ccc3cc(C(=O)N4CCN(c5ccccc5)CC4)nc3c2[nH]1 | 128%
CCCc1cc(=O)oc2cc(C)c3c(-c4ccccc4)c(C)oc3c12 | 0% (active)
CCc1ccc(NC(=O)CCn2cnc3ccccc3c2=O)cc1 | 72%
COc1ccc(C(=O)Oc2ccc(C(c3c(C)[nH][nH]c3=O)c3c(C)[nH][nH]c3=O)cc2OC)cc1 | 73%
CCOc1ccc(-c2cn3c(n2)sc2cc(C(=O)NCCCN4CCCCC4)ccc23)cc1 | -1% (active)
CCN(Cc1ccccc1)Cc1c(O)ccc2c(=O)c(-c3ccccc3Cl)coc12 | 73%
CCN(CC)C(=O)c1c(NC(=O)c2cccc(C)c2)sc2c1CCC(C)C2 (stereo not drawn) | 2% (active)
COc1ccc(-c2nnc(C3CCN(C(=O)c4ccccc4F)CC3)o2)cc1 | 85%
COc1ccccc1C(=O)NC(=O)Nc1ccc(-c2cc(C(F)(F)F)nn2-c2ccccc2)cc1 | 5% (active)
CCc1ccccc1NS(=O)(=O)c1ccc2c(c1)CCN2C(=O)C1CC1 | 72%
Cc1ccc(-c2nc3ccccn3c2Nc2ccc3c(c2)OCCO3)o1 | 62%
COC(=O)c1c(NC(=O)c2ccccc2C(=O)O)sc2c1CCCC2 | 110%
Cc1cc(C)cc(NC(=O)N2CCN(C(=O)c3nsc4ccccc34)CC2)c1 | 78%
COC(=O)c1cc(-c2ccccc2)sc1N | 116%
COCCNC(=O)CN1C(=O)CCn2nc(-c3cn(C)c4ccccc34)cc21 | 64%
Cc1ccccc1C(=O)Nc1sc2c(c1C(=O)O)CCC(C(C)(C)C)C2 (stereo not drawn) | 6% (active)
Cc1ccc(Cn2c(SCC(=O)NCc3ccccc3Cl)nc3ccsc3c2=O)cc1 | -6% (active)
CCC(=O)N1CCc2cc(Br)cc(S(=O)(=O)N3CCC(C(=O)Nc4ccccc4CC)CC3)c21 | 89%
COc1ccc2c(c1)c1c(c(=O)n(-c3cccc(C)c3)c(=O)n1CC(=O)NCCC1=CCCCC1)n2C | 74%
CSc1nc2sc3c(c2c(=O)n1-c1ccccc1)CCC(C(C)(C)C)C3 (stereo not drawn) | 12% (active)
